This passage reports normalised cell number results from PubChem BioAssay.

The structures appear in SMILES notation. Several values for one entry are separate records, joined by “and”; a condition that tells them apart may be missing. Equal values may be shown once.

A short description of this experiment: differential killing of epithelial or mesenchymal cells, primary screen, imaging, PC-3E GFP, TEM4-18 mCherry, co-culture (AID 1345086).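 Note: cells exposed to compound for 72 h before imaging.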 Conditions: imaging cell counts, measured here: mesenchymal TEM4-18 mCherry cell survival, at 1 µM.
As for `C[n+]1cc2c3c(ccc2c2ccc4cc5c(cc4c21)OCO5)OCO3`, the normalised cell number was 1.01.

Take `CCN(CC)CCNC(=O)c1ccc(NC(C)=O)cc1`: the normalised cell number came out at 1.13.

Regarding `CCCCC1(COC(=O)CCC(=O)O)C(=O)N(c2ccccc2)N(c2ccccc2)C1=O`, the normalised cell number worked out at 0.87.

On to `CCC(=O)O[C@H]1[C@H](O[C@@H]2[C@@H](C)[C@H](O[C@H]3C[C@@](C)(OC)[C@@H](O)[C@H](C)O3)[C@@H](C)C(=O)O[C@H](CC)[C@@](C)(O)[C@H](O)[C@@H](C)C(=O)[C@H](C)C[C@@]2(C)O)O[C@H](C)C[C@@H]1N(C)C`, for which the normalised cell number turned out to be 1.12.

Molecule `CO/N=C1\CN(c2nc3c(cc2F)c(=O)c(C(=O)O)cn3C2CC2)CC1CN` (stereo not given) returned a normalised cell number of 1.24.

`Cc1c(NC(=O)c2cccnc2)c(=O)n(-c2ccccc2)n1C` showed a normalised cell number of 1.09.

Turning to `CCOc1ccc(NC(C)=O)cc1`, the normalised cell number turned out to be 1.35.

The molecule `Cc1c[nH]c2ccccc12` returned a normalised cell number of 0.85.

The molecule `CC1(C)S[C@@H]2[C@H](NC(=O)C(C(=O)O)c3ccccc3)C(=O)N2[C@H]1C(=O)O` (stereo not given in full) gave a normalised cell number of 1.23.

Regarding `Nc1ccc(S(=O)(=O)Nc2ccc(Cl)nn2)cc1`, the normalised cell number is 0.54.

Take `O=C(O)c1cc(O)c(O)c(O)c1`: the normalised cell number worked out at 1.09.

Take `Cc1c(Nc2ncccc2C(=O)O)cccc1C(F)(F)F`: the normalised cell number is 1.12 and 1.03.

In the case of `CCN(CC)CCOC(=O)C(c1ccccc1)c1ccccc1`, the normalised cell number was 1.22.

In the case of `C/C=C1\[C@H]2C=C(C)C[C@]1(N)c1ccc(=O)[nH]c1C2`, the normalised cell number amounted to 1.18.

The molecule `CCCC(C(=O)OCCN(CC)CC)(c1ccccc1)c1ccccc1` returned a normalised cell number of 1.28.

Turning to `O=c1[nH]cnc2nc[nH]c12`, the normalised cell number was 1.18.

As to `CCN(CC)CCNC(=O)c1cc(Br)c(N)cc1OC`, the normalised cell number was determined as 0.89.

For `COc1ccc(NS(=O)(=O)c2ccc(N)cc2)nn1`, the normalised cell number was 0.98.

With `Cc1ccc(C(C)C)cc2c(C)ccc1-2`, the normalised cell number was determined as 0.92.

`Nc1ccc(C(=O)NCC(=O)O)cc1` gave a normalised cell number of 1.15.

On to `CN(C)C(=O)Oc1cccc([N+](C)(C)C)c1`, for which the normalised cell number stood at 1.04.

The molecule `Oc1c(Cl)cc(Cl)cc1Sc1cc(Cl)cc(Cl)c1O` displayed a normalised cell number of 1.14.

Molecule `COc1ccc(C(=O)c2ccccc2)c(O)c1` displayed a normalised cell number of 1.08.

Take `Nc1nc2c(c(=O)[nH]1)N(C=O)C(CNc1ccc(C(=O)N[C@@H](CCC(=O)O)C(=O)O)cc1)CN2` (stereo not given in full): the normalised cell number is 1.38.

With `C[N+](C)(C)CCCCCC[N+](C)(C)C`, the normalised cell number was 1.

`NC(=NCCCCCCN=C(N)/N=C(\N)Nc1ccc(Cl)cc1)/N=C(\N)Nc1ccc(Cl)cc1` came in with a normalised cell number of 0.93.

In turn, `O=C1c2ccccc2C(=O)C1c1ccccc1` gave a normalised cell number of 1.15.

Molecule `CCO/C([O-])=N/c1c[n+](N2CCOCC2)no1` came in with a normalised cell number of 0.94.

Take `O=C1c2c(O)cccc2Cc2cccc(O)c21`: the normalised cell number amounted to 1.19.

The molecule `Cc1cccc(C(=O)O)c1O` came in with a normalised cell number of 0.79.

Molecule `O=C(O)[C@@H]1[C@H]2C[C@H]3c4[nH]c5ccccc5c4CCN3C[C@@H]2CC[C@@H]1O` displayed a normalised cell number of 0.95.

For the molecule `CC(C)NNC(=O)c1ccncc1`, the normalised cell number was determined as 0.95.

The molecule `C[N+]1(CCCCC[N+]2(C)CCCC2)CCCC1` returned a normalised cell number of 1.

As to `CC(=O)Oc1cccc(O)c1`, the normalised cell number turned out to be 1.33.

Consider `C=CCc1ccccc1OCC(O)CNC(C)C` (stereo not given), for which the normalised cell number was found to be 1.2.

In turn, `NC(CS)C(=O)O` (stereo not given) gave a normalised cell number of 0.99.

With `CCOC(=O)NNc1nncc2ccccc12`, the normalised cell number worked out at 0.9.

In turn, `Cc1nc2n(c(=O)c1CCN1CCC(c3noc4cc(F)ccc34)CC1)CCC[C@H]2O` returned a normalised cell number of 0.98.

`CN1CCCN=C1COC(=O)C(O)(c1ccccc1)C1CCCCC1` (stereo not given): the normalised cell number came to 1.43.

For the molecule `CC1CCC(NC(=O)N(CCCl)N=O)CC1` (stereo not given), the normalised cell number was determined as 1.37.
